From PubChem BioAssay (NCI) come the findings set out here.

Structures are written as SMILES. This is part of a sample that, as a whole, favours compounds with a hit. Of some 83,000 tested, about 20% had one in any assay.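 48-hour exposure, single concentration, 96-well plates; percent growth endpoint where 0 means no net growth. Active: below 10.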 Values without a mark were called inactive. Active and inactive are the calls of the source.

The subject of the test is UACC-257 melanoma. Nature of the test: NCI-60 one-dose screen, 48 h (100 = growth as untreated, 0 = no growth, -100 = all killed). The conditions noted are these: 10 µM.
For the molecule `O=C(COc1cccc(/C=C2\CSc3ccccc3C2=O)c1)c1ccc(Cl)cc1`, the growth was -47% (active).
With `CCn1c(CSc2nc3ccccc3c(=O)n2CCc2ccccc2)n[nH]c1=S`, the growth is 88.5%.
With `COc1ccc2nc3cc(Cl)ccc3c(NCCCNCCO)c2c1` the figure was -75.4% (active); with `Cc1cc(Br)nnc1Br`, 133%.
With `Cc1ccc(NC(=S)NNC(=S)Nc2ccc(C)cc2)cc1`, the growth is 75.8%.
On to `COc1ccc(C2CC(c3cccs3)=NN2c2ccc(S(N)(=O)=O)cc2)cc1` (stereo not given), for which the growth is 30.5%.
Turning to `CC[N+](CC)=c1ccc2nc3c(cc(NCc4ccccc4)c4ccccc43)oc-2c1`, the growth was -98.4% (active).
For `COC1=CC(=O)OC(c2ccc(OC)cc2)C1` (stereo not given) the value was 104%; for `COc1ccccc1-n1c(-c2csc(NC(C)=O)n2)n[nH]c1=S`, 98.1%.
As for `COc1cc(NC(=O)C2=C(N3CCOCC3)/C(=C/c3ccc(Cl)cc3)CC2)cc(OC)c1OC`, the growth is 59.5%.
`C#CC(C)(O)[C@@H]1C[C@H](CC(=O)O)C1(C)C` (stereo not given in full): the growth is 105%.
Turning to `COc1nc2c(c(=O)n1C)CN(c1ccccc1)C(=O)C(C)N2` (stereo not given), the growth was 93.5%.
Turning to `C=CCNCCN1C(=O)c2ccc3c4c(ccc(c24)C1=O)C(=O)N(CCNCC=C)C3=O`, the growth was -90.3% (active).
`COc1cc(-c2ccc[nH]2)[nH]c1/C=C1\N=C(C)C(C(=O)NC(C)C)=C1C`: the growth was 23.3%.
Consider `O=C1c2ccccc2C(=O)N1CCCCNc1ccccc1`, for which the growth was 106%.
With `CC(C)c1ccc(C(C)C(=O)N(CC2=C(C(C)c3ccccn3)c3ccccc3C2)C(C)C)cc1` (stereo not given) the figure was 49.3%; with `Cc1ccc(C)c(COc2cc(NC(=O)c3ccc4c(c3)OCO4)ccc2N(C)S(C)(=O)=O)c1`, 66.6%.
On to `Cc1cc(NC(=O)c2ccc(C)c(Nc3nccc(-c4cccnc4)n3)c2)cc(-n2cnc(C)c2)c1`, for which the growth is 87%.
For `COc1ccc(C2CC(c3cc(OC)c(OC)c(OC)c3)=NN2)cc1` (stereo not given), the growth was 120%.
Take `CC1OC2CC(=O)OC2C2=C1C(=O)c1c(O)c3c(c(O)c1C2=O)C1CC(O)C3(O)C(C)O1` (stereo not given): the growth was -58.4% (active).
`Nc1ncc(-c2cnn(C3CCNCC3)c2)cc1-c1nc2ccccc2o1`: the growth was -82% (active).
With `CCCCCCCCCCCC[n+]1c(C)cc(N)c2ccccc21` the figure was -17.8% (active).
With `COc1ccc(-c2nn(-c3cccc(Cl)c3)cc2/C=C2\NC(=S)N(c3ccc(Cl)cc3)C2=O)cc1` the figure was 1.55% (active); with `CC(=O)Nc1cc2c(cc1Cl)Cc1cc(Cl)ccc1-2`, 88.9%.
Take `COC(=O)CC[C@@H](C)[C@H]1CC[C@H]2[C@@H]3CC[C@@H]4C[C@H](O)CC[C@]4(C)[C@H]3C[C@H](O)[C@]12C`: the growth was 110%.
With `O=C1NC(=O)c2c(CCCSc3nc4ccccc4c(=O)n3CCc3ccccc3)cccc21`, the growth is 105%.
On to `Cc1ccc(C2=NN(c3ccc(S(C)(=O)=O)cc3)C(=O)CC2)cc1`, for which the growth was 50.7%.
With `CCOC(=O)Cn1c(=O)c2sc3ncccc3c2n2nnc(-c3ccccc3)c12`, the growth was 108%.
Regarding `c1ccc(CCCCc2ccc3ccccc3n2)cc1`, the growth was 103%.
For `COc1ccc(-c2nn(-c3cccc(Cl)c3)cc2-c2c(C#N)c(=O)n3[nH]c(-c4ccccc4)nc3c2C#N)cc1` the value was 110%.
On to `COc1ccc2c(c1)C(=O)/C(=C/c1cccc(OCC(=O)c3ccc([N+](=O)[O-])cc3)c1)CO2`, for which the growth was -49.4% (active).
Consider `NC(N)=N/N=C(\c1ccccc1)C(O)c1ccccc1` (stereo not given), for which the growth was 101%.
With `COc1ccc2c(c1)C(CC(=O)NN)CCC2` (stereo not given) the figure was 90.5%; with `Cc1cc(=O)n2nnc3cc(C(F)(F)F)ccc3n12`, 106%; with `NS(=O)(=O)c1ccc(N2N=C(c3ccccc3)CCC2=O)cc1`, 96.5%.
For `COc1ccc(-c2nc(-c3nc4ccc(C)cc4[nH]3)cc3c2[nH]c2ccccc23)cc1` the value was 69.6%; for `COc1cc(C2CC(c3ccccc3)=NN2C(C)=O)cc(OC)c1OC` (stereo not given), 64%; for `CSc1ccc(-c2cc(-c3ccc(NC(=O)CCCN4CCCC4)cc3)nc(-c3ccc(NC(=O)CCCN4CCCC4)cc3)c2)cc1`, 95.3%.
Turning to `CC(C1=C(CN(C(=O)Cc2cn(-c3ccccc3)nc2-c2ccc(Cl)cc2)C(C)C)Cc2ccccc21)c1ccccn1` (stereo not given), the growth was 67.3%.
In the case of `O=C1OC(C(Cl)(Cl)Cl)OC1C(Cl)(Cl)Cl` (stereo not given), the growth was 92.5%.
